Several values for one entry are separate records, joined by “and”; a condition that tells them apart may be missing. Equal entries are not always repeated. Out of some 16,000 compounds screened, about 5,800 (36%) were called active. Inconclusive results (about 23%) are left out. The list shows a part of the results. Values without a mark were called inactive. Calls come from the whole dose curve; as a rule, active = well fitted curve in the direction sought with a large enough effect; inconclusive = small, poorly fitted or top-dose-only effect, or effect the other way; inactive = no such curve, though single readings can be large or run the other way.

This passage reports AC50 and activity, negative = inhibition results from PubChem BioAssay AID1851 (National Center for Advancing Translational Sciences (NCATS), 2009).
% is set by controls: 0 for no effect and ±100 for the full control effect.

The target in this test is Cytochrome P450 2C19 (Homo sapiens) (UniProt P33261). In words: Cytochrome panel assay with activity outcomes. To be noted: recombinant CYP, pro-luciferin dealkylation, luminescence, p450-cyp2c19; series mostly up to 57.1 µM.
Cytochrome P450 2C19 (Homo sapiens), sequence (P33261 whole entry, looked up): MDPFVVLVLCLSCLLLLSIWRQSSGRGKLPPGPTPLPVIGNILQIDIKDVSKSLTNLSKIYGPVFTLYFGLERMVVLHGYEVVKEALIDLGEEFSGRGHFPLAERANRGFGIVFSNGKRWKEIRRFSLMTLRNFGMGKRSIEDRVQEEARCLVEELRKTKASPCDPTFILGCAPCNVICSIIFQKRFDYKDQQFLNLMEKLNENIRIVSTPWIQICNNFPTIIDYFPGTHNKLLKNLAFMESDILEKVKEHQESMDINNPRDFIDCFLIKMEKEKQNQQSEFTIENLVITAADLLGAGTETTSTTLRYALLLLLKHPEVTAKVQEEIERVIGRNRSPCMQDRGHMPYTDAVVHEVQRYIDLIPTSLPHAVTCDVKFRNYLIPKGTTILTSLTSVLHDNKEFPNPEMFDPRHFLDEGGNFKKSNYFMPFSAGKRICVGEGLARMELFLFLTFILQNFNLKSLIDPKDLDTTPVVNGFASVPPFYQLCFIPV
For `COCCn1c(=O)cnc2cnc(Nc3ccccc3)nc21`, the AC50 entry is “inactive”.

With `N[C@@H](CO)C(=O)O`, the AC50 entry was “inactive”.

On to `CN1CC(c2ccccn2)C2(SC(=S)N(Cc3ccccc3)C2=O)C12C(=O)Nc1ccccc12` (stereo not drawn), for which the AC50 was 1.12 µM (active).

With `CCCCC1CCC(c2nc(-c3ccccn3)no2)CC1` (stereo not drawn), the AC50 was 22.4 µM (active).

Consider `Cc1cccc(NC(=O)Cn2cccc2)c1`, for which the AC50 is 15.8 µM (active).

Take `CCN(CC)CCOC(=O)[C@@H](Cc1cccc2ccccc12)C[C@@H]1CCCO1`: the activity, negative = inhibition was -28.4% [at 25.6 µM].

For the compound `CN1CCN(CCCN2c3ccccc3Sc3ccc(S(=O)(=O)N(C)C)cc32)CC1`, the AC50 result is “inactive”.

Take `CCN(CC)c1ccc(NC(=O)CN2CCN(c3ccccc3F)CC2)cc1`: the AC50 is 14.1 µM (active).

As for `O=C(Nc1c[nH]c(=O)[nH]c1=O)Oc1ccccc1`, the activity, negative = inhibition was -12.9% [at 11.4 µM].

On to `O=C(O)c1nn(-c2ccc(Cl)cc2)c2c1C(=O)c1ccccc1C2=O`, for which the activity, negative = inhibition was 4.89% [at 11.4 µM].

With `CC(C)(C)CC(C)(C)c1ccc(O)c(C[N+](C)(C)[O-])c1`, the activity, negative = inhibition was -6.26% [at 11.4 µM].

On to `Cc1cnc(CNc2cc(-c3ccccc3CN(C)C)ncn2)cn1`, for which the AC50 entry was “inactive”.

Turning to `CN(C)c1nccc(N(Cc2ccccc2)Cc2ccccc2)c1C#N`, the AC50 is 4.47 µM (active).

Regarding `CCN1C(=O)[C@H]2[C@H]3[C@H](O)[C@H](O)C/C(=N/OC[C@@H](O)COCc4ccco4)[C@@H]3CC[C@@H]2C1=O`, the activity, negative = inhibition was 29.6% [at 11.4 µM] and 41.4% [at 11.4 µM].

For `CCCCNC(=O)Cc1coc2ccc3ccccc3c12`, the AC50 is 3.16 µM (active).

Turning to `CN1CCCC[C@@H]1CCN1c2ccccc2Sc2ccc(S(C)=O)cc21` (stereo partly drawn), the AC50 entry is “inactive”.

In the case of `CNC(=O)NC(=S)NC(=O)c1ccc(OC)cc1`, the AC50 was 14.1 µM (active).

Regarding `Clc1ccccc1-c1nc(NC2CCNCC2)c2ccccc2n1`, the AC50 result is “inactive”.

With `O=C(C1CCN(S(=O)(=O)c2cccc3nsnc23)CC1)N1CCN(c2ccccc2F)CC1`, the AC50 was 22.4 µM (active).

As to `O=C(Nc1ccccc1)N1CCCC2(CCNCC2)C1`, the AC50 result is “inactive”.

Take `O=C(NC1CCCCC1)c1sc(=S)n2c1[nH]c(=O)c1ccccc12`: the AC50 is 4.47 µM (active).

`COc1ccc(NC(=O)N2CCCC3(CCN(C(=O)c4c(C)noc4C)CC3)C2)cc1`: the AC50 result is “inactive”.

For the compound `O=c1c(-c2cccs2)nc2cnc(N3CCNCC3)nc2n1Cc1cccs1`, the AC50 was 5.01 µM (active).

Regarding `N=C1CCC[C@@H]1C(=S)SCCC(N)=O`, the activity, negative = inhibition is -14.4% [at 11.4 µM].

`N#Cc1cccc(-c2cncnc2NCc2cccnc2)c1`: the AC50 was 3.98 µM (active).

In the case of `COc1ccc2c(c1)c(CC(=O)O)c(C)n2C(=O)c1ccc(Cl)cc1`, the AC50 result is “inactive”.

Turning to `O=C(N/N=C/c1cccnc1)c1ccc([N+](=O)[O-])cc1`, the AC50 entry was “inactive”.

Turning to `N=C(N)SCc1cccc(-c2nc3ccccc3c(=O)o2)c1`, the activity, negative = inhibition is 16.9% [at 11.4 µM].

As for `O=C(NCc1ccccc1)C(c1ccc(F)cc1)N(Cc1ccco1)C(=O)c1ccccn1` (stereo not drawn), the AC50 was 4.47 µM (active).

For `O=C(c1cccc(C(F)(F)F)c1)N1CCC(O)(CS(=O)(=O)Cc2ccccc2)CC1`, the AC50 is 22.4 µM (active).

Turning to `[O-][N+](CCO)(CCO)c1ncnc2nc[nH]c12`, the activity, negative = inhibition is 41% [at 11.4 µM].

Regarding `Cc1oc(-c2cccs2)[n+]([O-])c1C`, the AC50 result is “inactive”.

As to `COc1ccc2nccc(SCC(=O)O)c2c1`, the activity, negative = inhibition is -14.8% [at 11.4 µM].

As to `CS(=O)(=O)N1CCC2(CC1)CN(C(=O)Nc1ccccc1)C2`, the AC50 result was “inactive”.

Take `Cc1cc(=O)c2cc(Cl)ccc2[nH]1`: the AC50 result is “inactive”.

As to `CCS(=O)(=O)N1CCC(C(=O)NCCCOC)CC1`, the AC50 entry is “inactive”.

In the case of `COc1cccc(CN2C(=O)N(C(C)C)C(N(O)C(=O)NC(C)C)C2(C)C)c1OC` (stereo not drawn), the AC50 was 14.1 µM (active).

In the case of `CCOc1cc(/C=N/NC(=O)COc2cccc(C)c2)ccc1OC(=O)c1cccs1`, the AC50 was 8.91 µM (active).

For `CCOC(=O)c1nnn(-c2nonc2N)c1-c1ccc(C)cc1`, the AC50 is 1.58 µM (active).

Take `CC1CCCCN1c1cc(C#N)c(C#N)cc1[N+](=O)[O-]` (stereo not drawn): the AC50 is 4.47 µM (active).

Regarding `CC(C)C(=O)NCCc1nc2ccccc2n1CCCOc1ccc(Cl)cc1`, the AC50 is 2 µM (active).

As to `Cn1ncc2c(Cl)ncnc21`, the activity, negative = inhibition is -3.14% [at 11.4 µM].

For the compound `Nc1cc(=O)[nH]c(N)n1`, the AC50 result was “inactive”.

As for `COc1ccccc1OCCn1cc(C(=O)c2ccco2)c2ccccc21`, the AC50 is 1 µM (active).

`CO[C@]1(C2=NCCN2)COc2ccccc2O1`: the AC50 result is “inactive”.

Turning to `O=C(O)[C@@H]1Cc2c([nH]c3ccccc23)[C@@H](CCCCO)N1`, the activity, negative = inhibition is 17.4% [at 11.4 µM].

Consider `CC(C)(C)NC(=O)CSc1nnc(Cc2ccc3c(c2)OCO3)n1C1CCCCC1`, for which the AC50 entry is “inactive”.

In the case of `CCOC(=O)c1c(NC(=O)CCc2ccc(CC)o2)sc(C)c1C`, the AC50 was 5.62 µM (active).

Take `c1ccc(CSc2nnc(-c3sccc3-n3cccc3)o2)cc1`: the AC50 was 2 µM (active).

Regarding `CC(C)NC(=O)N1CCC2(CC1)CCN(C(=O)c1cccn1C)CC2`, the AC50 entry was “inactive”.

`Fc1ccc(-c2cnc(-c3cccs3)o2)cc1`: the AC50 is 6.31 µM (active).

For `CC(C)Oc1ccc(C(=O)Nc2ccc(NC(=O)c3ccco3)c(Cl)c2)cc1`, the half-maximal activity concentration (AC50) is 3.98 µM (active).

As to `COc1cccc(-c2ccc3ncnc(N(C)C)c3c2)c1`, the AC50 is 3.16 µM (active).

As for `Cc1ccc(C(=O)N/N=C/c2cc(C)n(-c3ccc(Br)cc3)c2C)cc1[N+](=O)[O-]`, the AC50 entry was “inactive”.

In the case of `CC(C)OC(=O)C(C#N)c1nc2ccccc2nc1N1CCN(Cc2ccccc2)CC1` (stereo not drawn), the AC50 was 0.00562 µM (active).

With `COc1ccccc1NC(=O)c1nc[nH]c1C(=O)Nc1ccccc1OC`, the AC50 entry is “inactive”.

On to `CCn1c(SCc2cccc(C)c2)nnc1-c1ccccc1`, for which the AC50 was 0.501 µM (active).

As for `CCOc1cc(CN2CCN(c3ccc(C(C)=O)cc3)CC2)ccc1OC`, the AC50 entry was “inactive”.

As for `COc1ccc2[nH]cc(CCNc3ncncc3-c3ccc(C(=O)N(C)C)cc3)c2c1`, the half-maximal activity concentration (AC50) is 10 µM (active).

Take `CNCCc1ccccn1`: the AC50 entry was “inactive”.

As to `COc1cc(CNC2CCCC2)cc(Cl)c1OCc1ccccc1Cl`, the AC50 was 2.24 µM (active).

Take `CCn1c(C)cc(/C=C2\SC(=O)N(CC(=O)Nc3ccc(C)c(C)c3)C2=O)c1C`: the AC50 was 1.12 µM (active).

Regarding `COc1ccc(C(=O)N2CCC3(CCCN(C)C3)CC2)cc1`, the AC50 entry is “inactive”.

As to `Cc1noc(C)c1-c1nccc(N2CCN(C)CC2)n1`, the AC50 entry is “inactive”.

Regarding `Cc1nc2cnc(N(C)C)nc2n(Cc2ccc(F)cc2)c1=O`, the AC50 is 1.58 µM (active).

Take `CCOC(=O)c1cc(C#N)c(Oc2ccccc2OC)nc1-c1ccccc1`: the AC50 is 6.31 µM (active).

Regarding `O=C(O)[C@H](/C=C\c1ccccc1)c1ccccc1`, the activity, negative = inhibition is -22.1% [at 11.4 µM].

For the compound `C=CC[C@@H]1C=C[C@H](O/N=C(\C)CCN2CCc3nc(CC)c(CC)cc3C2)[C@H](CO)O1`, the activity, negative = inhibition is -14% [at 11.4 µM].

As to `NC(=O)Nc1n[nH]c(-c2ccccc2)n1`, the activity, negative = inhibition was 13.8% [at 11.4 µM].

Take `COc1ccc(/C=C2\SC(=O)N(CCNC(=O)C3CC(=O)N(c4ccccc4)C3)C2=O)cc1` (stereo not drawn): the AC50 was 14.1 µM (active).

With `CC1CCN(CCOc2cc(Cl)ccc2Cl)CC1`, the AC50 is 7.08 µM (active).

`Nc1c(OCC(=O)O)ccc2cc(S(=O)(=O)O)ccc12`: the activity, negative = inhibition is -19.3% [at 11.4 µM].

With `CCNC(=S)N1CC(C)OC(C)C1` (stereo not drawn), the AC50 result is “inactive”.

For `Nc1ccccc1SCc1csc(-c2ccc(Cl)cc2)n1`, the AC50 is 0.501 µM (active).

Consider `COC(=O)CNC(c1ccccc1Cl)c1cc(Br)ccc1NC(=O)CCN1CCOCC1` (stereo not drawn), for which the AC50 was 28.2 µM (active).

As for `Cc1nc(-c2c(C(F)(F)F)noc2-c2ccc(O)cc2O)cs1`, the AC50 was 1.26 µM (active).

As for `CCCCCN=c1ccn(Cc2ccccc2)c2ccccc12`, the AC50 was 0.251 µM (active).

Regarding `COC(=O)[C@@]1(Cc2ccc(F)cc2)[C@H]2c3cc(C(=O)N(C)C)n(Cc4ccc(C)c(F)c4F)c3C[C@H]2CN1C(=O)c1ccccc1`, the AC50 was 15.8 µM (active).

`CCOC(=O)c1nn(-c2ccccc2)c(-c2ccccc2)c1C(=O)c1ccccc1`: the AC50 was 10 µM (active).

For the compound `COc1ccc(/C=N/n2c(C)nnc2C)c(OC)c1`, the AC50 result is “inactive”.

`CC(C)=NOCc1ccc(-c2cc(-c3ccccc3)no2)cc1`: the activity, negative = inhibition is -13.3% [at 11.4 µM].

Regarding `COc1ccccc1CCn1c(=O)c(-c2cc(F)cc(F)c2)nc2cncnc21`, the AC50 was 1.58 µM (active).

On to `Cc1ccccc1/C=C1\OC(=O)c2ccccc21`, for which the AC50 was 7.94 µM (active).

For `O=C(Nc1ccc(N2CCCCC2)cc1)c1cncc(Br)c1`, the AC50 is 17.8 µM (active).

For the compound `COCCNC(=O)[C@H](C)[C@@H]1C[C@@]1(C)[C@@H](NC(=O)OCc1ccccc1)c1ccccc1`, the AC50 was 3.16 µM (active).

Regarding `CN(C)c1ncc2nc(-c3cccs3)c(=O)n(Cc3cccs3)c2n1`, the AC50 result was “inactive”.

For the compound `CN(C)CCCNc1c(C(=O)O)cnc2c1cnn2C`, the AC50 entry is “inactive”.

`O=c1n(CCCN2CCN(c3cccc(Cl)c3)CC2)nc2ccccn12`: the AC50 result was “inactive”.

As for `O=C(CNCCO)N1CCc2ccccc21`, the AC50 entry was “inactive”.

As to `Cc1nc(CN2CCCCC2)c(O)c(=O)[nH]1`, the activity, negative = inhibition was -22.5% [at 11.4 µM].

As to `COc1ccc(/C=C(/C#N)C(=O)Nc2cc(C)ccc2C)cc1C(=O)O`, the AC50 entry was “inactive”.

As to `O=C1NC(=S)N/C1=C/c1cccc([N+](=O)[O-])c1O`, the AC50 entry was “inactive”.

Take `COc1ccc([C@@H](Nc2ccccn2)c2cc(C(C)(C)C)cc(C(C)(C)C)c2O)cc1`: the AC50 was 2.51 µM (active).

For `O=c1c(CCc2ccccc2)nc2cncnc2n1Cc1ccccc1Cl`, the AC50 is 5.01 µM (active).

Consider `O=C(O)/C=C\C=C/c1ccc2c(c1)OCO2`, for which the activity, negative = inhibition was 23.6% [at 11.4 µM].

With `COc1cccc(/C=c2/s/c(=C(\C#N)C(=O)N3CCOCC3)n(-c3ccccc3)c2=O)c1`, the AC50 entry is “inactive”.

With `O=[N+]([O-])c1ccc(N2CCCC2)cc1N1CCCC1`, the AC50 was 4.47 µM (active).

Turning to `O=[N+]([O-])c1cccc(-c2nc(-c3ccccc3)c(-c3cccs3)[nH]2)c1`, the AC50 was 2.51 µM (active).
